# Screens from PubChem.
# This is a sample that favours compounds with a hit; in the whole collection about 1.6% have one here.
# eIF4E 4G PPI: inhibitors of eIF4E and eIF4G interaction in translation initiation. inhibition, % at 21.7 µM. TR-FRET eIF4E-eIF4GI(517-606) binding, 2 h. P63073+Q04637. hit rate 0.37% among 220,000;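 active = inhibition above about 30%, limit read from the data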;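 note: 0% = full FRET control wells and 100% = background wells lacking eIF4GI fragment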
# PERK inhibitor: blocks human PERK kinase; Q9NZJ5; CHO PERK-DD fusion, SEAP luminescence translation reporter; inhibition, % at 5.6 µM; hit rate 0.17% among 220,000; AID 1416;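 active = inhibition above the mean inhibition of all tested compounds plus 3 SD, set separately per screening campaign, cut at about 2.9% in these data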;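 note: PERK kinase domain activated by AP20187 dimerizer at 100 nM; 0% = DMSO with dimerizer and 100% = rapamycin at 8.4 µM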
# eIF4H FP inh: inhibitors of RNA binding by human eIF4H. Q15056. eIF4H fluorescence polarization binding assay. inhibition, % at 35 µM. hit rate 0.94% among 290,000;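 note: calls also rest on retests at 20 µM and on dose response follow-up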
# PABP FP inh: PABP-poly(A) binding inhibition; hit rate 1% among 290,000; inhibition, % at 35 µM; PABP-poly(A) RNA binding, fluorescence polarization; P11940;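 note: calls also rest on retests at 20 µM and on dose response follow-up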
# PABP1 MLLE inh: blocks PAM2 peptide binding to the PABP1 MLLE domain | P11940 | GST-MLLE / FITC-PAM2 fluorescence polarization | inhibition, % at 20 µM | hit rate 0.36% among 360,000; in the data active = inhibition above about 35%, passing the limit was not always enough;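 note: plate controls were DMSO wells with GST-MLLE for no effect and wells lacking GST-MLLE protein for full effect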
# Numbers without * were called inactive; ? = inconclusive; / = not tested or not shown; + = active, no number. Unless noted, the rule behind the calls is not given here.
SMILES,eIF4E 4G PPI,PERK inhibitor,eIF4H FP inh,PABP FP inh,PABP1 MLLE inh
COC(=O)[C@@]1(Cc2ccc(F)cc2)[C@@H]2[C@@H](CC(=O)[C@H]2CC(=O)C(=O)N(C)C)CN1C(=O)c1ccccc1,2,0,71*,118*,-6
CC(C)(C)S(=O)(=O)c1cnc2c(-c3ccc(Cl)cc3)cnn2c1N,-10,2,-32,-37,-1
Cc1csc(NC(=O)CSc2ccccc2F)n1,3,0,8,0,-6
COc1ccc(-c2cc(-c3ccco3)[nH]c(=O)c2C#N)cc1,0,1,74*,57*,7
COc1ccc(NS(=O)(=O)c2cc(NC(=O)CCSc3ccccc3)ccc2OC)cc1,1,-1,5.3*,75*,6
CC(C)C/C(O)=C/c1nc2cc(Cl)ccc2oc1=O,0,0,79*,+,13
COCCN=c1scc(-c2ccc3c(c2)NC(=O)CO3)n1/N=C(\C)c1ccc(O)cc1,-3,1,87,43*,-14
COc1ccccc1NC(=O)c1ccc2c(c1)N(CC#N)C(=O)C(C)(C)O2,/,/,2,7,7
O=C1c2ccccc2C(=O)N1CCCOCc1c[nH]c(=O)[nH]c1=O,-2,0,-2,3,15
CCN(C(=O)COC(=O)c1cc2c(s1)CCCCC2)C1CCS(=O)(=O)C1 (stereo unspecified),/,/,57,-8,5
c1csc(C2Nc3cccc4cccc(c34)N2)c1,7,0,?,?,41*
C[C@@H]1[C@@H](Sc2ccccc2)CC(=O)O[C@@H]1c1ccc(-c2ccccc2)cc1,/,/,/,/,44*
Cc1ccc(C(=O)Nc2nnc(CC(=O)N/N=C/c3ccc(O)c(O)c3)s2)cc1,/,/,/,/,-30
COc1cccc(/C=N/NC(=O)C(=O)N2CCCC2)c1OC,-1,3.1*,-8,6,5
O=S(=O)(O)CCS,/,/,/,/,27
CCOCC(=O)Nc1nc2ccc(C)cc2s1,2,0,-3,2,41*
O=C(O)CC(SCC(=O)Nc1ccc(S(=O)(=O)N2CCCC2)cc1)C(=O)O (stereo unspecified),1,1,-10,-11,40*
Cc1ccccc1-n1c2nc(=O)n(C)c(=O)c-2cc2ccccc21,16,1,83,66*,-41
COC(=O)C1=C(C(=O)OC)C(c2cc(Cl)ccc2O)c2sc(=O)[nH]c2S1 (stereo unspecified),-1,1,7,2,33
CCSc1nc(=S)n(-c2ccccc2)c(C)c1C(C)=O,-3,0,2,6,43*
C/C(=N\NC(=S)NCCc1ccccc1)c1ccc(Cl)cc1Cl,/,/,-9,0,22
Oc1c(Cl)cc(Cl)cc1C=Nc1ccc2c(c1)OCCO2,0,0,16*,51*,-46
CC(=O)Nc1ccc(NC(=O)c2ccccc2Br)cc1,/,/,/,/,0
N[C@@H]1CONC1=O,-1,1,-11,-6,/
CCCCCCCCCC(=O)O,/,/,/,/,-2
SMILES,eIF4E 4G PPI,PERK inhibitor,eIF4H FP inh,PABP FP inh,PABP1 MLLE inh
O=C(O)CCC(=O)Nc1ccc(N2CCCCC2)c(C(=O)O)c1,6,2,-3,-2,3
Cc1ccc(S(=O)(=O)NCc2ccc(C(=O)N3CCCC3)cc2)cc1,2,0,6.8*,78*,-1
COc1ccccc1NS(=O)(=O)c1ccc(C)c(NC(=O)NC2CCCCC2)c1,10,-1,-12,9,-5
CCC(=O)N=c1ccn(C2=Nc3ccccc3NC2=C(C#N)C#N)cc1,-2,0,73*,64*,11
O=C(NNC(=O)C1[C@H]2CCCC[C@@H]12)c1ccc(=O)oc1 (stereo partly specified),1,0,?,39*,-21
Cc1ccc(OCC(=O)NC(=S)Nc2cccc(NC(=O)c3ccccc3)c2)cc1,-2,0,-6,4,38*
O=C(CCN1C(=O)[C@@H]2Cc3ccccc3CN2C1=O)N[C@@H](Cc1ccccc1)C(=O)O,/,/,2,-2,1
CC1CNCCN1S(=O)(=O)c1cccc2cnccc12 (stereo unspecified),5,2,-4,0,7
O=c1[nH]c(=O)c2[nH]c(=O)n(-c3ccccc3)c2[nH]1,/,/,/,/,4
CC(C)C[C@@H](CSc1ccccc1)N1CCN(CC(C)C)CCC1=O,/,/,-8,-5,16
